Compounds without any hit were thinned out: in the full panel of roughly 79,000, 15% have a hit. A number with no mark means an inactive call. Activity calls are given as the source filed them. No stated cut-off is given here; in the data, active means growth inhibition above about 70%; inactive means the rest.
Experiments:
[1] = NCI Yeast Anticancer Drug Screen. Data for the rad50 strain (AID 155);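 further: 0% = growth of vehicle-only cultures of the same strain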; conditions: S. cerevisiae rad50 strain growth inhibition, hits give high values
In short: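 Inhibition values express reduced yeast growth in compound-treated cultures relative to vehicle-treated controls.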

[2] = NCI Yeast Anticancer Drug Screen. Data for the mec2-1 strain (AID 157); conditions: S. cerevisiae mec2-1 strain, hits give high values
In short: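 Cells of the genetically defined mec2-1 yeast strain are incubated with test compound. Inhibition of growth is calculated against vehicle-treated controls.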

[3] = NCI Yeast Anticancer Drug Screen. Data for the sgs1 mgt1 strain (AID 161);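 further: 0% = growth of cultures given vehicle only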; conditions: S. cerevisiae sgs1 mgt1 strain, hits give high values
In short: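 Genetically altered yeast, compound exposure, growth inhibition relative to vehicle.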

[4] = NCI Yeast Anticancer Drug Screen. Data for the cln2 rad14 strain (AID 165);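 further: 0% = growth equal to vehicle treated cultures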; conditions: S. cerevisiae cln2 rad14 strain, hits give high values
In short: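 The screen exposed genetically defined yeast (cln2 rad14) to test compounds and scored growth inhibition relative to vehicle-treated controls.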

[5] = NCI Yeast Anticancer Drug Screen. Data for the bub3 strain (AID 167); conditions: S. cerevisiae bub3 mutant strain, hits give high values
In short: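 Steps: expose the mutant yeast strain to compound; grow alongside vehicle-treated cultures; measure growth; express inhibition against the vehicle cultures.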

[6] = NCI Yeast Anticancer Drug Screen. Data for the mlh1 rad18 strain (AID 175); conditions: S. cerevisiae mlh1 rad18 strain growth inhibition, hits give high values
In short: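 Compound-treated yeast growth, normalised to vehicle controls. Strain bears defined DNA repair mutations.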

[7] = at 5.0 µM (retest, dose inferred, filed as 0.5)
[8] = at 50.0 µM (retest, dose inferred, filed as 5.0)

| SMILES | growth inhibition [1, 7] | growth inhibition [1, 8] | growth inhibition ([1]; at 50.0 µM) | growth inhibition [2, 7] | growth inhibition [2, 8] | growth inhibition ([2]; at 50.0 µM) | growth inhibition [3, 7] | growth inhibition [3, 8] | growth inhibition ([3]; at 50.0 µM) | growth inhibition [4, 7] | growth inhibition [4, 8] | growth inhibition ([4]; at 50.0 µM) | growth inhibition [5, 7] | growth inhibition [5, 8] | growth inhibition ([5]; at 50.0 µM) | growth inhibition [6, 7] | growth inhibition [6, 8] | growth inhibition ([6]; at 50.0 µM) |
| --- | --- | --- | --- | --- | --- | --- | --- | --- | --- | --- | --- | --- | --- | --- | --- | --- | --- | --- |
| CCOc1cc2c(cc1O)CC[C@@H]1[C@@H]2CC[C@]2(C)[C@@H](O)CC[C@@H]12 | 33% | 39% | 41% | 13% | 33% | -10.4% | 13% | 34% | 46.8% | 12% | 30% | 33.4% | 25% | 39% | 44.2% | 27% | 42% | 40.8% |
| CCn1c2ccc(N)cc2c2c(N)c(-n3cccc3)ccc21 | 1% | 61% | 94.5% (active) | 3% | 54% | 64.2% | -7% | 71% (active) | 97.5% (active) | -6% | 50% | 61.9% | -2% | 86% (active) | 87.5% (active) | 4% | 57% | 91.5% (active) |
| O=C(OCC1OC(OCC(OC(=O)c2ccccc2)C(OC(=O)c2ccccc2)C(OC(=O)c2ccccc2)c2cnn(-c3ccccc3)n2)C(OC(=O)c2ccccc2)C(OC(=O)c2ccccc2)C1OC(=O)c1ccccc1)c1ccccc1 (stereo not given) | -6% | -1% | 97.5% (active) | -14% | -21% | 94.8% (active) | -1% | -6% | 98% (active) | 6% | 7% | 98.6% (active) | -12% | 4% | 96.8% (active) | -4% | -10% | 97.7% (active) |
| CCCCCCCCCCCCCCCCCCOC(=O)C(N)Cc1ccccc1 (stereo not given) | -1% | -9% | -7.3% | -2% | -5% | 10.1% | 0% | -6% | 11.1% | -6% | -4% | -7.75% | -2% | -3% | -5.85% | -3% | -8% | 5.5% |
| CCC(=O)Oc1c(Cl)cc(Cl)c(Cl)c1Cl | 4% | 56% | 43.4% | 6% | 59% | 14.2% | 2% | 79% (active) | 48.1% | -3% | 30% | 5.45% | -3% | 54% | 14.2% | 16% | 90% (active) | 74.3% (active) |
| CC(C)(C)NC(=S)N/N=C/c1ccccc1O | 48% | 66% | 89% (active) | 25% | 73% (active) | 88.8% (active) | 40% | 88% (active) | 92.5% (active) | 24% | 59% | 87.2% (active) | 36% | 78% (active) | 88.2% (active) | 48% | 96% (active) | 91% (active) |
| CCCC/C=C(/CCCNCCCC)[Si](C)(C)C | 70% (active) | 97% (active) | 91.8% (active) | 72% (active) | 99% (active) | 93.7% (active) | 90% (active) | 99% (active) | 94.2% (active) | 73% (active) | 98% (active) | 92.8% (active) | 90% (active) | 99% (active) | 92.7% (active) | 91% (active) | 98% (active) | 91.9% (active) |
| CN1CCN(CC(=O)c2c(-c3ccccc3)[nH]c3ccccc23)CC1 | 68% | 4% | 33.2% | 56% | 1% | 15.8% | 66% | 7% | 9.45% | 50% | 21% | 33.1% | 58% | 4% | -9.9% | 80% (active) | 1% | 8.15% |
| O=Cc1cc2ccccc2cc1C=O | 88% (active) | 96% (active) | 86% (active) | 94% (active) | 97% (active) | 87.3% (active) | 84% (active) | 96% (active) | 87.2% (active) | 87% (active) | 95% (active) | 88.8% (active) | 94% (active) | 96% (active) | 86.5% (active) | 93% (active) | 95% (active) | 86.2% (active) |
| O=S(=O)(Nc1ccccc1-c1ccc(Cl)cc1)c1ccccc1 | -6% | 14% | 98.9% (active) | -8% | 8% | 52.9% | -7% | -56% | 97.5% (active) | -12% | 95% (active) | 98% (active) | 2% | 91% (active) | 54.9% | -8% | 57% | 73.7% (active) |
| CCCCCCCCCCCC[n+]1cc2ccccc2cc1C | 98% (active) | 98% (active) | 91.7% (active) | 99% (active) | 99% (active) | 90.8% (active) | 98% (active) | 99% (active) | 88.5% (active) | 97% (active) | 99% (active) | 86.7% (active) | 99% (active) | 99% (active) | 93.2% (active) | 97% (active) | 98% (active) | 90.8% (active) |
| CCN(CC)CCO/N=C1\CC[C@H]2[C@@H]3CCc4cc(OC)ccc4[C@H]3CC[C@]12C | 31% | 99% (active) | 89.1% (active) | 27% | 98% (active) | 92.2% (active) | 58% | 98% (active) | 91.3% (active) | 67% | 98% (active) | 89% (active) | 66% | 98% (active) | 90.7% (active) | 34% | 99% (active) | 89.7% (active) |
| CC(=O)[O-].[Mn+3].[O-]c1ccc(Cl)cc1C=NCCN=Cc1cc(Cl)ccc1[O-] | -2% | 92% (active) | 98.8% (active) | -3% | 66% | 98.5% (active) | 6% | 87% (active) | 98.6% (active) | 8% | 89% (active) | 89.2% (active) | 16% | 98% (active) | 98.2% (active) | -1% | 93% (active) | 98.6% (active) |
| O=C(Nc1ccccc1)O/N=C1/CCCC/C1=C\c1ccccc1 | 26% | 77% (active) | 88.4% (active) | 41% | 85% (active) | 90.1% (active) | 57% | 86% (active) | 88.3% (active) | 65% | 85% (active) | 84.4% (active) | 54% | 87% (active) | 81.6% (active) | 35% | 88% (active) | 84.1% (active) |
| C=C(Br)CN(CC)CC | -151% | -185% | -16.6% | -48% | -54% | -15.7% | -64% | -67% | -5.55% | -51% | -63% | 11.7% | -69% | -72% | -0.5% | -130% | -170% | -3.5% |
| Nc1nc(SCc2ccccc2)c2ncn(CCCl)c2n1 | -3% | 0% | 1.4% | -4% | 2% | 15.3% | -9% | 1% | 17.6% | -4% | -1% | 70.3% (active) | -2% | -7% | -2.15% | -2% | 3% | 20.9% |
| OC1(c2ccccc2)CCN(c2c3ccccc3nc3ccccc23)CC1 | 0% | 63% | 98.9% (active) | 3% | 75% (active) | 99.5% (active) | 6% | 75% (active) | 97.6% (active) | 5% | 30% | 99% (active) | 0% | 58% | 99.3% (active) | -2% | 68% | 99.4% (active) |
| C=CS(=O)(=O)Cc1ccc(Cl)cc1 | -126% | 91% (active) | 98.6% (active) | -31% | 91% (active) | 97.2% (active) | -33% | 91% (active) | 94.2% (active) | -42% | 84% (active) | 93.9% (active) | -48% | 94% (active) | 97% (active) | -108% | 95% (active) | 97.4% (active) |
| COc1ccc(Oc2cc3c[n+](C)ccc3cc2OC)cc1 | 4% | 90% (active) | 99% (active) | -3% | 57% | 99% (active) | -3% | 91% (active) | 99.4% (active) | 2% | 70% (active) | 98% (active) | 0% | 90% (active) | 98% (active) | 15% | 88% (active) | 98.8% (active) |
| N#C/C(=C\c1cccnc1)c1csc2ccccc12 | 2% | 86% (active) | 95.3% (active) | 8% | 91% (active) | 88.8% (active) | 2% | 85% (active) | 75.2% (active) | 1% | 83% (active) | 73% (active) | 1% | 83% (active) | 94.2% (active) | -5% | 88% (active) | 94.4% (active) |

Source: PubChem BioAssay (NCI)
